Reference: ChEMBL document CHEMBL1201862, “PubChem BioAssay data set” (2004)
About 2,100 (0.53%) of roughly 400,000 compounds were called active. Not shown: some 14% with an inconclusive outcome. How the calls were made is not given here. The full list was thinned out, with actives kept by preference.

What follows are compounds tested against Ataxin-2 (Homo sapiens) (UniProt Q99700) (assay: qHTS for Inhibitors of ATXN expression.).
Chain of Ataxin-2 (Homo sapiens) (Q99700 whole entry): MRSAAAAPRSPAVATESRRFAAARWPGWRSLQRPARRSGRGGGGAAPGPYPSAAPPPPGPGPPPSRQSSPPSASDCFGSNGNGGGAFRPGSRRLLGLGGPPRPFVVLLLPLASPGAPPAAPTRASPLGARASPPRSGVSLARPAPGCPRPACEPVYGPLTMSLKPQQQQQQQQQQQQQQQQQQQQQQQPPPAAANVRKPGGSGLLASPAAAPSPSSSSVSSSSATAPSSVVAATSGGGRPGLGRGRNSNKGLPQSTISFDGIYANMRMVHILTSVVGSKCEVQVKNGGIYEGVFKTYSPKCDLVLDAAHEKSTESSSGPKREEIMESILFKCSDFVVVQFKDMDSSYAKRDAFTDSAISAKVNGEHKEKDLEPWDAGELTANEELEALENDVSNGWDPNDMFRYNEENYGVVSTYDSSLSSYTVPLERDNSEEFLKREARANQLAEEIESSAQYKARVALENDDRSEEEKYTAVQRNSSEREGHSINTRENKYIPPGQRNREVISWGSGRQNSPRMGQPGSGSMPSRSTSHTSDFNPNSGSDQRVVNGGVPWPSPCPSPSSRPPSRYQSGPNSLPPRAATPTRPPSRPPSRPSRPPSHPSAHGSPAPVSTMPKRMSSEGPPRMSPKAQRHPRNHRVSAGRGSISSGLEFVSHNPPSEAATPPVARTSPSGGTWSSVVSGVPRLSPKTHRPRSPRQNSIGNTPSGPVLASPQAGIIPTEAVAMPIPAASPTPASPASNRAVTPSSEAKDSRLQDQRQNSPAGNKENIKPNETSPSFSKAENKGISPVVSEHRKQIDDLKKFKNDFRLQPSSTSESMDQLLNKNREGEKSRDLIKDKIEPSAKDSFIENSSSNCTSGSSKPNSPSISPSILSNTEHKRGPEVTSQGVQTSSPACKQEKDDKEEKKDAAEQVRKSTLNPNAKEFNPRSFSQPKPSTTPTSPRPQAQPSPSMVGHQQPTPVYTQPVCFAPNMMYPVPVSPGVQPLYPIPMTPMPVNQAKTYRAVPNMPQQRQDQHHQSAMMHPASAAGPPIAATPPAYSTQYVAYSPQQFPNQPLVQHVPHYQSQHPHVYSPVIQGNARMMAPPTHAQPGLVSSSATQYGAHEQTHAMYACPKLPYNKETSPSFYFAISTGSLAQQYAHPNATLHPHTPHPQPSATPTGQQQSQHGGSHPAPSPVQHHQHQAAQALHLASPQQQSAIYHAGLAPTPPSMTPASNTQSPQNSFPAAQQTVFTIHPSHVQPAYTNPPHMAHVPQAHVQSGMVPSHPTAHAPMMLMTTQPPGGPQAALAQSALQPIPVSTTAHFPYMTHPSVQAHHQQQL
Type: functional
In the case of N=c1c(C(=O)NCC2CCCO2)cc2c(=O)n3ccccc3nc2n1Cc1ccc(F)cc1 (stereo not given), the Potency is reported as “inactive”. C=CCn1/c(=N/C(=O)c2sc3ccccc3c2Cl)sc2cc(S(N)(=O)=O)ccc21 was tested, and the Potency was 12.6 µM (active). For CCSc1ccc(-c2nn(-c3ccccc3)cc2/C=C(/C#N)C(=O)NC)cc1, the Potency was “inactive”. For COc1ccc(OC)c(/C=C2/Sc3ccccc3C2=O)c1, the Potency was “inactive”. For COc1ccc(C(=O)CC(SCC(NC(C)=O)C(=O)O)c2ccc(Cl)cc2)cc1OC (stereo not given), the Potency was 31.6 µM (active). For Cc1ccc(C2C=C(c3ccc4c(c3)OCO4)Nc3ncnn32)cc1 (stereo not given), the Potency was “inactive”. For CCOCCCN=C(S)NCCNc1nc2ccc(C)cc2cc1C#N, the Potency was “inactive”. CN1C(=O)/C(=N\c2ccc(Cl)cc2)c2c3ccccc3c(O)c3cccc1c23 was tested, and the Potency was “inactive”. CCC1CCCCN1CCCNC(=O)c1cc2c(Cl)nc3ccccc3c2s1 (stereo not given) was tested, and the Potency was 31.6 µM (active). With Nc1ccc(-c2nc(-c3ccccc3)nc3ccccc23)cc1 the Potency was “inactive”. CCc1nnc(NC(=O)CSc2n[nH]c3c4ccccc4nc-3n2)s1 was tested, and the Potency was “inactive”. For Cc1ccc(NC(=O)CSC(C)C(=O)OCc2cc(=O)oc3cc(O)ccc23)cc1 (stereo not given), the Potency was “inactive”. N=C(NOC(=O)c1cnn(-c2ccccc2)c1C(F)(F)F)c1cc(C(F)(F)F)cc(C(F)(F)F)c1 was tested, and the Potency was “inactive”. In the case of OC1=C2C(=Nc3ccccc3SC2c2ccc(Cl)c(Cl)c2)c2ccccc21 (stereo not given), the Potency is reported as 31.6 µM (active). N#Cc1c(N)n(Cc2ccccc2)c(=O)c2cc([N+](=O)[O-])ccc12 was tested, and the Potency was “inactive”. COc1ccc(N2CCN(C(=O)[C@H](C)NC(=O)c3ccccc3Cl)CC2)cc1 was tested, and the Potency was “inactive”. For CN1C=CC(=C[N+](=O)[O-])N(C)C1=O, the Potency was 17.8 µM (active). CCOc1nc2cnccc2n(CC(=O)Nc2ccc(C)c(C)c2)c1=O was tested, and the Potency was “inactive”. For CC(=O)Nc1ccc(NC(=O)CSc2ccc3nnc(CCNC(=O)c4ccccc4)n3n2)cc1, the Potency was “inactive”. For COc1ccc(C(=O)/C=C/Nc2ccc(S(=O)(=O)Nc3cc(OC)nc(OC)n3)cc2)c(OC)c1, the Potency was “inactive”. In the case of C[C@H](NC(=O)c1[nH]cnc1C(=O)Nc1ccc(CNC(=O)OC(C)(C)C)cc1)C(=O)OCc1ccccc1, the Potency is reported as 39.8 µM (active). For CC(=O)Oc1ccc2cc(-c3nc4ccccc4n3C)c(=O)oc2c1, the Potency was “inactive”. In the case of O=C(CSc1nc(-c2ccc(F)cc2)[nH]c1-c1ccc(F)cc1)Nc1ccc2c(c1)OCCO2, the Potency is reported as 39.8 µM (active). For O=C(CN1C(=O)NC2(CCCCC2)C1=O)Oc1ccc2ccc(=O)oc2c1, the Potency was “inactive”. In the case of O=C(NCC(O)c1ccc([N+](=O)[O-])cc1)C1CCCCC1 (stereo not given), the Potency is reported as “inactive”. For Cc1occc1C(=O)NNC(=O)Nc1ccc(Cl)c(Cl)c1, the Potency was “inactive”. CN(CCCC(=O)N1CCN(c2ncccn2)CC1)S(=O)(=O)c1ccc(F)cc1 was tested, and the Potency was “inactive”. With Cc1onc(-c2c(Cl)cccc2Cl)c1NC(=O)NNc1ccccn1 the Potency was “inactive”. With CCOc1cc(NC(=O)c2ccccn2)c(OCC)cc1NC(=O)c1ccc(OC)cc1 the Potency was “inactive”. For N#Cc1cnn2c3c(cnc12)C(=O)N1CCc2ccccc2C1C3 (stereo not given), the Potency was “inactive”.
